# Measured values: article PMC13083723 (Patterns, 2026)
# Out of some 5,400 compounds screened, about 190 (3.5%) showed an effect of 50% or more. This excerpt belongs to a sample that is enriched for strong results. Positions of bridges follow the written chain, without caps; N, C: chain ends. Non-standard residues stand in square brackets, D forms with d. Residues, ends and D or L forms follow the SMILES beside them. ξ: configuration not given here. *: point of attachment. Heptanoyl(5-Me) = CCC(C)CCCC(=O)*; ξThr(3R) = C[C@@H](O)C(N)C(=O)O; Dab = NCC[C@H](N)C(=O)O
# System: Vero-E6
# Experiment: primary screen, phospholipidosis by LipidTOX staining; higher = more effect of the substance
# Details: 10 µM
# In short: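 Drug-induced phospholipidosis detected with HCS LipidTOX Red reagent in Vero-E6 cells. Compounds tested at 10 μM, with amiodarone (10 μM) as positive control and DMSO (0.1 v/v %) as vehicle.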
row,SMILES,result_ITMP [%]
1,C[C@@H]1C[C@H]2[C@@H]3CCC4=CC(=O)C=C[C@]4(C)[C@@]3(Cl)[C@@H](O)C[C@]2(C)[C@@]1(O)C(=O)CCl,0.3
2,"C[C@@H]1NC(=O)[C@@H]2CCCN2C(=O)[C@H](CC(N)=O)NC(=O)[C@@H]2CSSC[C@H](N)C(=O)N[C@H]3CSSC[C@H](NC1=O)C(=O)NC([C@@H](C)O)C(=O)NCC(=O)N[C@H](C(=O)N[C@@H](Cc1ccc(O)cc1)C(=O)O)CSSC[C@H](NC(=O)[C@H](Cc1ccc(O)cc1)NC(=O)[C@H](CCC(=O)O)NC3=O)C(=O)N2 (stereo partly drawn) (H-CCEYCCNPAC[ξThr(3R)]GCY-OH; disulfide 1-6, 2-10, 5-13)",-6.32
3,Cn1cnc2c(NCc3ccccc3)nc(NCCO)nc21,-1.91
4,OCCNCCCOc1cccc(Cl)c1Cl,55.4
5,CN(C)CC(O)Cn1c2ccc(Br)cc2c2cc(Br)ccc21 (stereo not drawn),28.6
6,NC(N)=NCCC[C@@H](N)C(=O)N[C@@H](CCCN=C(N)N)C(=O)N1CCC[C@H]1C(=O)N1C[C@H](O)C[C@H]1C(=O)NCC(=O)N[C@@H](Cc1cccs1)C(=O)N[C@@H](CO)C(=O)N1Cc2ccccc2C[C@@H]1C(=O)N1[C@H](C(=O)N[C@@H](CCCN=C(N)N)C(=O)O)C[C@@H]2CCCC[C@@H]21,-1.28
7,C[C@H](CSC(=O)c1ccccc1)C(=O)N1C[C@@H](Sc2ccccc2)C[C@H]1C(=O)[O-],-1.35
8,C[C@@H]1CCCN1CCc1cc2cc(-c3ccc(C#N)cc3)ccc2o1,66.8
9,C=C[C@H]1C[N@]2CC[C@H]1C[C@@H]2[C@@H](O)c1ccnc2ccc(OC)cc12,11.5
10,C[C@H](CCC(=O)O)[C@H]1CC[C@H]2[C@@H]3CC[C@@H]4C[C@H](O)CC[C@]4(C)[C@H]3C[C@H](O)[C@]12C,0.11
11,CCC(C)CCCC(=O)N[C@@H](CCN)C(=O)N[C@H](C(=O)N[C@@H](CCN)C(=O)N[C@H]1CCNC(=O)[C@H]([C@@H](C)O)NC(=O)[C@H](CCN)NC(=O)[C@H](CCN)NC(=O)[C@H](CC(C)C)NC(=O)[C@@H](CC(C)C)NC(=O)[C@H](CCN)NC1=O)[C@@H](C)O (stereo partly drawn) [R4A_0005175_001 / SPE_A36456202] ({Heptanoyl(5-Me)}-[Dab]T[Dab][Dab][Dab][dL]L[Dab][Dab]T; lactam 4-C),-0.45
12,CC1(C)[C@@H]2CC[C@@]1(C)C(=O)C2 [R4A_0000828_001 / SPE_K10034334],-2.3
13,CCCCN1CCC(CCC(=O)c2cc(Cl)c(N)cc2OC)CC1,5.01
14,N#CCc1ccccc1C#Cc1ccc(CCC(=O)O)c(F)c1,-8.03
15,C[C@]12CCC(=O)C=C1CCC1C2[C@@H](O)C[C@@]2(C)C1CC[C@]2(O)C(=O)COC(=O)CCC(=O)O (stereo partly drawn),-1.39
16,[Cl][Ru]([Cl])([Cl])[Cl].c1ccc2[nH]ncc2c1.c1ccc2[nH]ncc2c1,-2.33
17,O=C(C1CCCCC1)N1CC(=O)N2CCc3ccccc3C2C1 (stereo not drawn),-5.83
18,C[C@@H](NCCCc1cccc(C(F)(F)F)c1)c1cccc2ccccc12,61.8
19,CO[C@H]1CC[C@H](N(c2cc(C3=CCCCC3)sc2C(=O)[O-])C(=O)[C@H]2CC[C@H](C)CC2)CC1,-0.87
20,Nc1nnc2[nH]c3ccccc3nc1-2,-7.77

row,SMILES,result_ITMP [%]
1,CCCCN1[C@@H]2CC[C@H]1C[C@@H](OC(c1ccc(F)cc1)c1ccc(F)cc1)C2,51.4
2,CC(Cc1cccc(C(F)(F)F)c1)NCCOC(=O)c1ccccc1 (stereo not drawn),6.92
3,CCN(CC)CCOc1ccc(Nc2ncc3cc(-c4c(Cl)cccc4Cl)c(=O)n(C)c3n2)cc1,24.2
4,Cc1onc(O)c1CC(N)C(=O)O (racemic) [R4A_0004356_001 / SPE_A34716233],0.42
5,C(=C\c1ccccc1)/CN1CCN(CCOC(c2ccccc2)c2ccccc2)CC1,7.08
6,NC1(c2ccc(-c3nc4ccn5c(=O)[nH]nc5c4cc3-c3ccccc3)cc2)CCC1,87.1
7,Clc1ccc(C2(c3ccc(-c4cn[nH]c4)cc3)CCNCC2)cc1,96.9
8,CC[N+](CC)(CCNC(=O)C(=O)NCC[N+](CC)(CC)Cc1ccccc1Cl)Cc1ccccc1Cl,-0.68
9,O=C(O)c1cc(Oc2ccc([N+](=O)[O-])cc2)cc(Oc2ccc([N+](=O)[O-])cc2)c1,-1.17
10,COc1cc2c(cc1O)C(CCc1ccc(Cl)cc1)N(C)CC2 (stereo not drawn),64
11,CC1(C)S[C@@H]2[C@H](NC(=O)COc3ccccc3)C(=O)N2[C@H]1C(=O)[O-],-2.47
12,c1cc(Nc2cc(C3CC3)n[nH]2)nc(Nc2ccc3nc[nH]c3c2)n1,-1.4
13,C[C@H](Cc1ccc(OCC(=O)[O-])cc1)NC[C@H](O)c1cccc(Cl)c1,-1.85
14,O=C(O[C@H]1CN2CCC1CC2)N(Cc1cc(F)c(F)c(F)c1)c1cccc(F)c1,71.4
15,c1ccc2nc(N3CCNCC3)ccc2c1,9.23
16,CCCC(=O)c1cc(F)ccc1OCC(O)CNC(C)(C)C (stereo not drawn),20.3
17,O=C(O)CCc1nc2ccccc2[nH]1,-0.69
18,Cc1cc(C)cc(NC(=O)Cc2ccc(OC(C)(C)C(=O)[O-])cc2)c1,9.78
19,CC(C)COCC(CN(Cc1ccccc1)c1ccccc1)N1CCCC1 (stereo not drawn),66.8
